Consider five compounds from PubChem BioAssay.

Records with an inconclusive call do not appear. The source made the active and inactive calls. Unless noted, no stated cut-off is given here; in the data, active means percent of DMSO control GFP below about 86%; inactive means the rest, inconclusive results apart.

Experiment [1] in a line: yeast TOR pathway RPL19A-GFP modulators, primary screen, cell-based, S. cerevisiae, multiplex flow cytometry (AID 1862).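 Further: lower values mimic rapamycin by blocking the RPL19A rise seen in DMSO cells.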 The following applies: S. cerevisiae RPL19A-GFP strain, flow cytometry fluorescence, 3 h; at 10 µM; stronger effect = lower value.
Experiment [2] can be described thus: modulators of MEP2-GFP levels in yeast, primary screen, S. cerevisiae, multiplex flow cytometry (AID 1867;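 active means GFP response, as percent of the DMSO control, above the screen-wide mean plus 3 SD, about 139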;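 further: median GFP channel fluorescence of barcode-gated MEP2-GFP cells measured by flow cytometry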). The following applies: S. cerevisiae MEP2-GFP strain, 3 h, at 10 µM, stronger effect = higher value, 100% means same as DMSO wells.
Experiment [3] in a line: modulators of CIT2-GFP expression in yeast, primary screen, S. cerevisiae, GFP fusion, multiplex flow cytometry (AID 1870;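 active means percent response above a set limit, the screen-wide mean plus 3 SD, cut at about 130% in these data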;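 further: barcoded CIT2-GFP strain pooled with four other GFP strains with rapamycin as positive control; median GFP fluorescence per well over plate mean of DMSO wells so 100% = DMSO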). The following applies: 3 h, at 10 µM, stronger effect = higher value.
Experiment [4] can be described thus: modulators of LAP4-GFP expression in yeast, primary screen, S. cerevisiae, multiplex flow cytometry (AID 1873;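 active means GFP signal, as percent of the solvent control, above the screen mean plus 3 SD, about 149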). The following applies: 3 h, at 10 µM, stronger effect = higher value.
Experiment [5] is described as follows: modulators of AGP1-GFP expression in yeast TOR pathway, primary screen, cell-based, multiplex flow cytometry, S. cerevisiae (AID 1887;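 active means GFP signal above the screen-wide mean plus 3 SD, that is over about 124.5% of the solvent control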;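 further: AGP1-GFP fusion strain of S. cerevisiae within a five-strain barcoded multiplex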). The following applies: 3 h, at 10 µM, stronger effect = higher value.
The nature of experiment [6]: inhibitors of CD8+ T cell-vesicle binding, pilot screen, LFA-1/ICAM-1 modulator project, MLPCN validation set, flow cytometry (AID 2523;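 active means response below a set limit, under 55% cells CD8-positive and vesicle-bound, and CD8 cells' 90th-percentile brightness under 279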;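 on vesicle binding response: mean PE anti-B7-1 fluorescence of CD8+ cells relative to row control; 100% = QL9-loaded vesicles with DMSO vehicle in the same plate row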). The following applies: 2C mouse CD8+ T cells, at 7 µM, stronger effect = lower value; double positive events: measured here: CD8+/vesicle+ event percentage.
The target in experiment [7] is Integrin beta-1 (Homo sapiens) + Integrin alpha-4 (Homo sapiens) (UniProt P13612+P05556). Put plainly: inhibition of HUTS-21 binding to VLA-4, pilot screen, VLA-4 allosteric modulator project, U937 cells, HUTS-21 mAb, flow cytometry, validation set (AID 2674;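 active means inhibition above 50%, about 3 SD of the validation set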;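 further: antibody binding induced by the VLA-4 ligand LDV present at three times its Kd; 0% = LDV ligand with antibody and no compound and 100% = antibody without LDV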). The following applies: HUTS-21 LIBS mAb binding, at 6.7 µM, stronger effect = higher value, binding induced by LDV ligand.
Chain of Integrin beta-1 (Homo sapiens) + Integrin alpha-4 (Homo sapiens) (P05556 whole entry, looked up): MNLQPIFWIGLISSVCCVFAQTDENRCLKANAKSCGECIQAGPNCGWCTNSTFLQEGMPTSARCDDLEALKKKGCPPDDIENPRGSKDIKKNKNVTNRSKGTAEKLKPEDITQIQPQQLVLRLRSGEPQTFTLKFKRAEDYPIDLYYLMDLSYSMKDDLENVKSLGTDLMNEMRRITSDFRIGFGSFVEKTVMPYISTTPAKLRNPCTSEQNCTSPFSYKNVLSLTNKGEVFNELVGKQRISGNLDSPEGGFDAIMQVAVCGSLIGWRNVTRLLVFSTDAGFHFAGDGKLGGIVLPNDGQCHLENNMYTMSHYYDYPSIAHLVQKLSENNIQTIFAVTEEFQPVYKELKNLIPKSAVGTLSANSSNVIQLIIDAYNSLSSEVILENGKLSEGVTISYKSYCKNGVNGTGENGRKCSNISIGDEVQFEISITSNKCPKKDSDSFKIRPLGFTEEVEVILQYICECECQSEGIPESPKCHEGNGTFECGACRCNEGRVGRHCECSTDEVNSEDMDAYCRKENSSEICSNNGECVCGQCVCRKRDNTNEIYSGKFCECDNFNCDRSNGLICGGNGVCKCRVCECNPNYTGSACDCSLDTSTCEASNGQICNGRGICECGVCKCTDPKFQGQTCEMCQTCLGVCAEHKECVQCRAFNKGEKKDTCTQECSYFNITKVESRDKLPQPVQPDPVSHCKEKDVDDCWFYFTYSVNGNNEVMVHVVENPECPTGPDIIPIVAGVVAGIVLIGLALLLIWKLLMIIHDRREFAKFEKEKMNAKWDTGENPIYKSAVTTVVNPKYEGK
Chain of Integrin beta-1 (Homo sapiens) + Integrin alpha-4 (Homo sapiens) (P13612 whole entry, looked up): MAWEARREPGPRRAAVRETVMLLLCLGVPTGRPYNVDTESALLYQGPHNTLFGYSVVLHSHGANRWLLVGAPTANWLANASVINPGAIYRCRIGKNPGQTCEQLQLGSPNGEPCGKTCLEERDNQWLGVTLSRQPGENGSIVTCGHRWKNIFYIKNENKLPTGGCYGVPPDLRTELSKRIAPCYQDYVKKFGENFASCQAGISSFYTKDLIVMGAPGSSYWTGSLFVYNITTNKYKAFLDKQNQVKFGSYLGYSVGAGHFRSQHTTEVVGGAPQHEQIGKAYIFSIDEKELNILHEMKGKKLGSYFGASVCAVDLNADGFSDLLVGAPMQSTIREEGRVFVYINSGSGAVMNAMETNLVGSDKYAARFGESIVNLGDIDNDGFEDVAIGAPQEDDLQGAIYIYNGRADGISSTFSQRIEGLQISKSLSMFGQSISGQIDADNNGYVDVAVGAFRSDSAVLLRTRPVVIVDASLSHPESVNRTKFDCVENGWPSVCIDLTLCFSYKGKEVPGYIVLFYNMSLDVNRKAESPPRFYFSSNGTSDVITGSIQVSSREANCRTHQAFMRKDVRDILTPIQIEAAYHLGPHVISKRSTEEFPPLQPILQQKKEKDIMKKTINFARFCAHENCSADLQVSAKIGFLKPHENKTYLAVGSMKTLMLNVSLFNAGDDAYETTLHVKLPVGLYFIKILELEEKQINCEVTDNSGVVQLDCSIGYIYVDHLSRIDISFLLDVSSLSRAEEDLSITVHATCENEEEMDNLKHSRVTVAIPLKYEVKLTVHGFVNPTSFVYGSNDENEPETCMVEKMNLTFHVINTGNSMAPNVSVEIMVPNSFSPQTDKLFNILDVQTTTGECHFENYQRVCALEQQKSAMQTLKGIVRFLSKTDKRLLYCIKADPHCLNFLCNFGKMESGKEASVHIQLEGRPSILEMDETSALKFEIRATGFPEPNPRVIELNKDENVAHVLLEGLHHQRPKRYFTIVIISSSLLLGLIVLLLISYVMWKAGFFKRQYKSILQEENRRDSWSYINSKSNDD

Experiment [8] can be described thus: superoxide lowering in aged yeast cells, pilot screen, validation compound set (AID 2706;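 active means superoxide response below 65% of plate, a cut near 3 SD across the whole screen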;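 further: yeast exposed to compound for one week at 30 degrees C before staining; 100% = mean of all compound wells on the same plate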). The following applies: S. cerevisiae aging, superoxide DHE fluorescence; at 10 µM; stronger effect = lower value.
Experiment [9] deals with Beta-adrenergic receptor kinase 1 (Homo sapiens) (UniProt P25098). Put plainly: GRK2 binders displacing RNA aptamer, biochemical, validation, human GRK2, bead flow cytometry (AID 488806;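 active means aptamer binding inhibition above 30%, about 3 SD of noise from non-fluorescent compounds; inactive means inhibition at or below 30%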). The following applies: bead-bound GRK2, FAM-aptamer displacement, at 10 µM, stronger effect = higher value.
Chain of Beta-adrenergic receptor kinase 1 (Homo sapiens) (P25098 whole entry, looked up): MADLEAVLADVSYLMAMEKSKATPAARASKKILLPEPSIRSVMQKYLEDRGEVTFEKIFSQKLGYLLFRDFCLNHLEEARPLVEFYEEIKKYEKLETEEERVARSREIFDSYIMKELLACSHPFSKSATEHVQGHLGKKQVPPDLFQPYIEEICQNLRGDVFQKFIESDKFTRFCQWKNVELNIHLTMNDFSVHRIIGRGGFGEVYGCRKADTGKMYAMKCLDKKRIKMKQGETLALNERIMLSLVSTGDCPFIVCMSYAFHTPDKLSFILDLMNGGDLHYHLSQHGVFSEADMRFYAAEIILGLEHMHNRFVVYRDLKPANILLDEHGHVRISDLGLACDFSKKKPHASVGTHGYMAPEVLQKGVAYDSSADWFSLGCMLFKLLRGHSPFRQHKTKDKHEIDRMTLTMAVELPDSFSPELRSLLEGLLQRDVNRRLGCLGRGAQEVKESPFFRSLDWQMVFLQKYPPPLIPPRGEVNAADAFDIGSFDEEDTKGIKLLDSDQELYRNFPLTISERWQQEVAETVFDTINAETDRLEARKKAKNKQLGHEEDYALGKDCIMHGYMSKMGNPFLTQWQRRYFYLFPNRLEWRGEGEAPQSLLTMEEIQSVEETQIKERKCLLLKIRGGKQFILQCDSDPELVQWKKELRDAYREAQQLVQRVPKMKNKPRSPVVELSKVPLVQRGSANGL
The target in experiment [10] is Beta-2 adrenergic receptor (Homo sapiens) (UniProt P07550). The experiment can be described thus: beta2AR agonists driving receptor internalization, pilot screen, cell-based, FAP fluorogen, flow cytometry, validation set (AID 504459;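 active means percent response above 42, roughly 3 SD of non-fluorescent test compounds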;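 further: agonist-driven loss of surface beta2AR via internalization measured by FAP dye flow cytometry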). The following applies: Am2.2-beta2AR cells, FAP surface receptor flow cytometry; at 10 µM; stronger effect = higher value.
Chain of Beta-2 adrenergic receptor (Homo sapiens) (P07550 whole entry, looked up): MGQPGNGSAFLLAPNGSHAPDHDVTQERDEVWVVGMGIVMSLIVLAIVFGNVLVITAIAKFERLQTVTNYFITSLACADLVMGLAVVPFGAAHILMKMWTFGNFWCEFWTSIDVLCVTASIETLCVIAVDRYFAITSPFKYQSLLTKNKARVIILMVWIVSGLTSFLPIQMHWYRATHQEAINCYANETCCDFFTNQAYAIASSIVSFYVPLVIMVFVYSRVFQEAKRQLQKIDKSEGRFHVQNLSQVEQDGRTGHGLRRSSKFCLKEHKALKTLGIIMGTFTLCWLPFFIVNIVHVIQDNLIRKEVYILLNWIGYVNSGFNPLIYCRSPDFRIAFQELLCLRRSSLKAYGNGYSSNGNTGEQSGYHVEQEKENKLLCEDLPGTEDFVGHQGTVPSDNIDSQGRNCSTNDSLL
Experiment [11] has as its target AP-2 complex subunit beta (Homo sapiens) (UniProt P63010). Put plainly: inhibitors of arrestin peptide binding to AP2, pilot screen, biochemical, validation set, GST-AP2 beads, flow cytometry (AID 504541;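 active means inhibition above 54%, about 3 SD of non-fluorescent compounds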;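 further: AP2 carries R879A mutation and is captured from E. coli lysate; bead-bound FITC arrestin peptide fluorescence measuring arrestin peptide binding to AP2; 0% = DMSO wells and 100% = excess unlabeled arrestin peptide control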). The following applies: FITC arrestin peptide, at 10 µM, stronger effect = higher value, AP2 beta2 appendage fragment, R879A mutant.
Experiment [12] is described as follows: yeast V-ATPase proton transport modulators, S. cerevisiae, pHLuorin, HTS validation (AID 504600; in the data active means response above about 15%;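 further: plate controls were DMSO for no effect and reference compound for full effect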). The following applies: S. cerevisiae pHLuorin cytosolic pH, at 10 µM, stronger effect = higher value.
The test system of experiment [13] is anti-desmoglein-3 scFv antibody binding to human DSG3. The experiment can be described thus: inhibitors of anti-DSG3 scFv binding to DSG3, pilot screen, biochemical, validation compound set, bead-based, flow cytometry (AID 588368;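 active means binding below the plate cutoff, the plate median minus 3 SD, with a reading above zero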;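 further: signal is the median channel fluorescence of bead-bound GFP antibody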). The following applies: Protein G beads, DSG3-Fc, scFv-GFP binding, at 10 µM, stronger effect = lower value.
The nature of experiment [14]: inhibitors of fungal efflux pumps CDR1, CDR2, MDR1, pilot screen, validation compound set, multiplex, phenotypic (AID 588506;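 active means efflux inhibition above 0.42, the validation set average plus 4 SD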;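 further: Nile Red retained in cells so higher fluorescence means more efflux inhibition; 0 = negative control wells and 1 = enniatin B 25 µM full block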). The following applies: S. cerevisiae pump-expressing triplex, Nile Red efflux flow cytometry; at 10 µM; stronger effect = higher value; the pumps come from Candida albicans.
Experiment [15] deals with ATP-binding cassette sub-family B member 6 (Homo sapiens) (UniProt Q9NP58). Put plainly: ABCB6 transporter inhibitors, pilot screen, K562-ABCB6 cells, flow cytometry, validation set (AID 588550;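 active means inhibition above the screen-wide mean plus 3 SD, about 51%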;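 further: 0% = DMSO wells and 100% = benzethonium chloride 70 µM positive control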). The following applies: K562-ABCB6 porphyrin accumulation, 1 h, at 10 µM, stronger effect = higher value.
Chain of ATP-binding cassette sub-family B member 6 (Homo sapiens) (Q9NP58 whole entry, looked up): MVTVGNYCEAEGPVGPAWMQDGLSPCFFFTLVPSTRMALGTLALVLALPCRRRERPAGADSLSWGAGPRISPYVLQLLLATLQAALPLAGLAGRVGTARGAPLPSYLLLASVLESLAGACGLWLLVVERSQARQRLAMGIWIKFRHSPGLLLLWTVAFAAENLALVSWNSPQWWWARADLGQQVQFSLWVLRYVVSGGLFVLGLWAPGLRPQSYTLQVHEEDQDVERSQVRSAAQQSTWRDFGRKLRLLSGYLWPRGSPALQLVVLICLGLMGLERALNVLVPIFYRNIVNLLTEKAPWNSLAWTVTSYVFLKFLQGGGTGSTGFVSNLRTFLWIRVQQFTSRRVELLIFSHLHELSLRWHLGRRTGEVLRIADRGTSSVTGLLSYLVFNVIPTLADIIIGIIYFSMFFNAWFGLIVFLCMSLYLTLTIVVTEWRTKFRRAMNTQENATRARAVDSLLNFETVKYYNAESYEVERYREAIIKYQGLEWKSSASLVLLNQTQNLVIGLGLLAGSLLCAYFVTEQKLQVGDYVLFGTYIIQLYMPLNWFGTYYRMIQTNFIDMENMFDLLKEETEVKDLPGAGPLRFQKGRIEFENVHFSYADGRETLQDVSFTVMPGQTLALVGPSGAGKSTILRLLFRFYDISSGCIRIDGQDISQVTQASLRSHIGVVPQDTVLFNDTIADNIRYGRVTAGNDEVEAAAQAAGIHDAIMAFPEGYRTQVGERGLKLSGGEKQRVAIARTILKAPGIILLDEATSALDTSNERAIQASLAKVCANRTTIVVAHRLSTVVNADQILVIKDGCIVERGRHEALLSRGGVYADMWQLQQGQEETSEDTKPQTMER
The nature of experiment [16]: promoters of myeloid differentiation in arrested cells, primary screen, cell-based, GFP/MAC1 double positive, flow cytometry, validation set (AID 588685;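 active means differentiation response of at least 50%, scaled between solvent and reference control, from cells with both markers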;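 further: compound exposure lasts four days before antibody staining and flow analysis; 0% = DMSO wells and 100% = 5 µM fulvestrant positive control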). The following applies: ER-HoxA9 marrow cells, stronger effect = higher value, normalized: vehicle 0, fulvestrant 100.

Chain of AP-2 complex subunit beta (Homo sapiens) (P63010 whole entry, looked up, the tested form may be a part, one chain of several): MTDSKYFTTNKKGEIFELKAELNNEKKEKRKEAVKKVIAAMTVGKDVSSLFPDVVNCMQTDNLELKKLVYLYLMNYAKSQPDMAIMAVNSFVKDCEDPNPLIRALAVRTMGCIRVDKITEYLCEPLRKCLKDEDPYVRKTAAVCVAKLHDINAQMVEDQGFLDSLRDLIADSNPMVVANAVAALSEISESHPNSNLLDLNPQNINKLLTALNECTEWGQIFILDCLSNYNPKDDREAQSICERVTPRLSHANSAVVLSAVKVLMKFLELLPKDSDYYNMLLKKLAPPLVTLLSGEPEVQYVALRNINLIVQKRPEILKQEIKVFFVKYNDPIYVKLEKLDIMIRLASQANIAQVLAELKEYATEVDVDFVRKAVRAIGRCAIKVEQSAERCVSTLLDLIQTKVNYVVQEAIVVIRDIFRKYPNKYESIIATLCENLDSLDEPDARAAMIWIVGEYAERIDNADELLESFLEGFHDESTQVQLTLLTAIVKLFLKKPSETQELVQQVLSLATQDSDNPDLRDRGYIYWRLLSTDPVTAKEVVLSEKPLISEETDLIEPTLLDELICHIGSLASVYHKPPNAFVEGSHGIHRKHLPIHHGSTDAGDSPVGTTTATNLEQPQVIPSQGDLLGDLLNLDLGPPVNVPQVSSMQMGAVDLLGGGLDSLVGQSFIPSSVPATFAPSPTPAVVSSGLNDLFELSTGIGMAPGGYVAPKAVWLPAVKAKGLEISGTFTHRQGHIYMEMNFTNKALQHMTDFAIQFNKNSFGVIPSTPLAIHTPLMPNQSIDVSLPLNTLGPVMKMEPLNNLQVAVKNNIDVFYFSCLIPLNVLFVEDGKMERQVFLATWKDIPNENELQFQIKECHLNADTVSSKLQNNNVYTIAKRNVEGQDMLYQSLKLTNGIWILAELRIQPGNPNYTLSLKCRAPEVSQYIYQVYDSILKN

`Cc1ccc(CSCC(=O)N2CCCC2)cc1`: the percent of DMSO control GFP in [1] was 102% (inactive). Also, the GFP response vs DMSO in [2] was 98.7% (inactive); in [4] it was 106% (inactive). Further, the percent response of DMSO control in experiment [3] is 101% (inactive). In addition, the GFP response, % of DMSO in experiment [5] was 106% (inactive). For the same compound, the double positive events in experiment [6] stood at 63.7%. Moreover, the vesicle binding response in experiment [6] was 132% (inactive). The figures for the inhibition in experiment [7], in experiment [11] and in experiment [15] were 20.4% (inactive), -2.44% (inactive) and 0% (inactive), respectively. Also, in experiment [8], the superoxide response (% of plate) is 95% (inactive). For the same compound, the aptamer binding inhibition in [9] is -2% (inactive). Further, the values for the response in [10] and in experiment [12] were 7.33% (inactive) and -8.52% (inactive), respectively. In addition, the binding (% of control) in experiment [13] is 97.9% (inactive). The efflux inhibition (fraction of control) in [14] is -0.05 (inactive). The differentiation response in [16] is -8.96% (inactive).
On to `Cc1ccc2c(c1)c(C)cc(=O)n2CCC(=O)O`, for which, in experiment [1], the percent of DMSO control GFP is 101% (inactive). The GFP response vs DMSO in experiment [2] is 102% (inactive); in experiment [4], 116% (inactive). Moreover, the percent response of DMSO control in [3] was 98.6% (inactive). Further, the GFP response, % of DMSO in experiment [5] is 102% (inactive). Moreover, the double positive events in experiment [6] was 61.6%. Further, the vesicle binding response in [6] is 210% (inactive). In addition, the inhibition was 13.2% (inactive) in experiment [7], 11.3% (inactive) in experiment [11] and 3% (inactive) in experiment [15]. The superoxide response (% of plate) in [8] was 97.2% (inactive). Moreover, the aptamer binding inhibition in experiment [9] is 17% (inactive). The response in [10] was 4.73% (inactive); in experiment [12], 1.4% (inactive). Further, the binding (% of control) in [13] was 101% (inactive). Moreover, the efflux inhibition (fraction of control) in experiment [14] is -0.24 (inactive). For the same compound, the differentiation response in [16] was -20% (inactive).
`CC(C)C(CCN1C(=O)CCC1=O)C1CCOC(C)(C)C1` (stereo not given): the percent of DMSO control GFP in [1] is 103% (inactive). The GFP response vs DMSO in experiment [2] was 104% (inactive); in [4], 95.8% (inactive). Further, the percent response of DMSO control in [3] was 100% (inactive). For the same compound, the GFP response, % of DMSO in experiment [5] was 101% (inactive). Further, the double positive events in [6] amounted to 62.8%. Further, the vesicle binding response in experiment [6] was 130% (inactive). In addition, the inhibition in experiment [7] is 3.98% (inactive); in [11], -12.4% (inactive); in experiment [15] it was 10% (inactive). Besides, the superoxide response (% of plate) in [8] was 103% (inactive). The aptamer binding inhibition in [9] is 11% (inactive). Besides, the response in [10] is -1.22% (inactive); in experiment [12], -0.12% (inactive). The binding (% of control) in [13] was 98.8% (inactive). Also, in [14], the efflux inhibition (fraction of control) was 0.42 (inactive). Besides, in experiment [16], the differentiation response was 4.97% (inactive).
As for `COc1cc(C(=O)N/C(=C\c2cn(C)c3ccccc23)C(=O)NCCCO)cc(OC)c1OC`, in experiment [1], the percent of DMSO control GFP was 102% (inactive). Also, the GFP response vs DMSO in experiment [2] was 94.1% (inactive); in [4], 75.2% (inactive). For the same compound, the percent response of DMSO control in [3] is 107% (inactive). In addition, the GFP response, % of DMSO in [5] is 88% (inactive). Moreover, the double positive events in [6] is 56.3%. The vesicle binding response in [6] was 215% (inactive). Further, the inhibition is 11.9% (inactive) in experiment [7], -0.03% (inactive) in experiment [11] and 7% (inactive) in experiment [15]. The superoxide response (% of plate) in experiment [8] was 99.7% (inactive). The aptamer binding inhibition in [9] is 2% (inactive). Moreover, the response is 5% (inactive) in [10] and 11.1% (inactive) in experiment [12]. Moreover, the binding (% of control) in experiment [13] was 100% (inactive). For the same compound, in [14], the efflux inhibition (fraction of control) was 0.3 (inactive). Further, the differentiation response in [16] is -15.2% (inactive).
`CN(C)C(=O)CCCCCCCCC(=O)N(C)C`: the percent of DMSO control GFP in experiment [1] was 90.6% (inactive). In addition, the results for the GFP response vs DMSO in experiment [2] and in experiment [4] were 146% (active) and 79.2% (inactive), respectively. In addition, the percent response of DMSO control in experiment [3] is 107% (inactive). Also, the GFP response, % of DMSO in experiment [5] is 93.3% (inactive). The compound further registered a double positive events in experiment [6] of 64.1%. The vesicle binding response in [6] was 194% (inactive). Also, the inhibition in [7] was 7.43% (inactive); in experiment [11], 12.9% (inactive); in experiment [15], 6% (inactive). Also, the superoxide response (% of plate) in [8] is 81.8% (inactive). In [9], the aptamer binding inhibition is 5% (inactive). Also, the response is 3.92% (inactive) in experiment [10] and -5.22% (inactive) in experiment [12]. Further, the binding (% of control) in experiment [13] is 101% (inactive). Besides, in [14], the efflux inhibition (fraction of control) was 0.16 (inactive). The differentiation response in [16] is 1.64% (inactive).
